Screening data as filed in PubChem.
This is a sample that favours compounds with a hit; in the whole collection about 4% have one here.
CCHF vOTU inh: blocks the CCHF virus ovarian tumor domain protease; CCHFV vOTU protease, Pep-AMC fluorescence; inhibition, % at 11.5 µM; 0.55% of 370,000 active; note: 0% = vehicle wells with enzyme and 100% = no enzyme wells
Mtb betalactam: beta-lactam sensitization of Mtb H37Rv. 0.27% of 330,000 active. M. tuberculosis H37Rv growth with meropenem, percent inhibition. inhibition, % at 25 µM. AID 434955; call rule not given here;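 note: growth measured after seven days incubation then overnight dye step; 0% = bacteria only wells and 100% = bacteria with antibiotic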
MazEF act: activators of E. coli MazEF toxin-antitoxin RNase; P0AE70; FAM/BHQ RNA-DNA oligo cleavage fluorescence, 5 h; activation, % at 20 µM; 0.32% of 350,000 active; in the data active = activation above about 50%
GDH-TPI counter: GDH-TPI coupled enzyme inhibition counter-screen. GDH-TPI coupled enzyme counterscreen, NADH absorbance. inhibition, % at 4.8 µM. 1.2% of 360,000 active;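 note: 0% = DMSO wells and 100% = wells lacking the enzyme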
FBA Mtb inh: inhibits M. tuberculosis FBA enzyme | inhibition, % at 1 µM | P9WQA3 | purified M. tuberculosis FBA, fluorescence read-out | 2.3% of 360,000 active; in the data active = inhibition above about 27%;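 note: 0% = vehicle and 100% = reference inhibitor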
Target sequence (P9WQA3 whole entry, looked up): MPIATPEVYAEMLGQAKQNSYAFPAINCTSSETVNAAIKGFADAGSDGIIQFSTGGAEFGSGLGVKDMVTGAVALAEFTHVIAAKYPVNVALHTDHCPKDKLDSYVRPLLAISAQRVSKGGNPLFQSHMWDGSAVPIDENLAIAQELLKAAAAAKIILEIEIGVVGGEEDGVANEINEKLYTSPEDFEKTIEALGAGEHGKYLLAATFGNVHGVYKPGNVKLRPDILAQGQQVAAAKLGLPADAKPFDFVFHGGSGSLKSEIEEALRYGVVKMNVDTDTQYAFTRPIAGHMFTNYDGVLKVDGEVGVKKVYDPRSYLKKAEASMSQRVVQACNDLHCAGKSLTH
* marks the source's active call; other numbers are inactive results; nt = no result shown; + = active, no number. Cut-off read from the data, not from the text of the source, unless noted: active = inhibition above about 30%; inactive = the rest.

SMILES | CCHF vOTU inh | Mtb betalactam | MazEF act | GDH-TPI counter | FBA Mtb inh
N#CCc1c(C#N)c(N)nc(Nc2ccccc2)c1C#N | 2 | -9 | 4 | 31* | -2
Cc1ccc(C(=O)N=c2sccn2C)o1 | 7 | 2 | 4 | 33* | -2
O=C(O)c1ccccc1N=Nc1ccc(O)cc1 | 14 | 0 | -21 | 36* | -6
C=CCc1c(C)nc(C)nc1N/N=C/c1ccc(F)cc1 | 21 | 0 | 1 | 32* | -1
CCOc1cc(-c2cc(-c3ccccc3)nc(N)c2C#N)ccc1O | 5 | 11 | 9 | 0 | 4
CS(=O)(=O)c1ccc(C(=O)OCc2nnc(-c3ccc(Cl)cc3)o2)cc1[N+](=O)[O-] | nt | -2 | -1 | 3 | 87*
Cc1ccc(CNc2oc(C)nc2C#N)cc1 | -9 | -6 | 8 | 5 | 2
Cc1ccc(S(=O)(=O)N2CCN=C2SCc2ccc(Cl)c(Cl)c2)cc1 | -5 | 5 | + | 0 | -2
COc1ccc(N(CCC#N)C(=O)/C(C#N)=C\c2cccs2)cc1 | -2 | -5 | 1 | 37* | 1
COc1ccc(C=NNC(=O)c2ccccc2NS(=O)(=O)c2cccs2)cc1O | 10 | 10 | 5 | 26 | 4
CC(=O)N1CCN(C2=NC(=O)/C(=C/c3ccc(OS(=O)(=O)c4ccccc4)cc3)S2)CC1 | 8 | 4 | 5 | 31* | 0
Cc1nn(C(C)(C)C)c(NC(=O)c2ccccc2)c1C#N | -17 | -7 | 1 | 16 | 0
C=CCn1c(N)c(C(=O)NCCC2=CCCCC2)sc1=S | -13 | 14 | -3 | 35* | 2
COc1cccc2c1[C@H](/C=C/c1ccccc1)[C@@H]([C@H](O)COC(C)=O)OC2 | 3 | nt | nt | nt | nt
N=c1oc2cc(O)ccc2cc1C(=O)Nc1ccccn1 | nt | 0 | nt | nt | nt
COc1cc(/C=N/Nc2nc3c(c(=O)n(C)c(=O)n3C)n2Cc2ccccc2)ccc1OC(=O)c1ccco1 | -3 | -1 | 3 | 33* | 1
CCOC(=O)[C@]12CCCC=C1N(CCCOC)C(=O)[C@@H]2CC(=O)NCc1cccc2ccccc12 | 7 | nt | nt | nt | nt
Cc1sc(NC(=O)CSc2n[nH]c(N)n2)c(C#N)c1C | 21 | nt | 53* | 10 | 2
COC(=O)[C@]12C[C@H](CC(=O)NCCCN3CCCC3=O)C(=O)N(Cc3ccc(Cl)cc3Cl)C1=C[C@H](C(C)C)O[C@@H]2C1CC1 | 7 | nt | nt | nt | nt
O=S(=O)(Nc1ccc(-c2nc3cccnc3s2)cc1)c1ccc(Cl)s1 | -67 | 0 | 0 | 37* | +
CC(=O)C1=C(O)C(=O)N(c2cccnc2)C1c1cccc([N+](=O)[O-])c1 (centres undefined) | 4 | -8 | 3 | 13 | -3
CCN1CCCCC(NC(=O)COCc2ccccc2)C1=O (centres undefined) | 9 | nt | nt | nt | nt
Cc1cc(Br)c(NC(=O)COC(=O)CC2CC3CCC2C3)c(Br)c1 (centres undefined) | 4 | 15 | -5 | 12 | -3
COCCn1c(=N)c(C(=O)NCc2ccco2)cc2c(=O)n3cc(C)ccc3nc21 | -55 | 0 | -60 | 5 | 149*
Cc1ccc(N(Cc2ccc(C(=O)NC3CCCCC3)cc2)S(C)(=O)=O)cc1C | 4 | 6 | 51* | 5 | -2
SMILES | CCHF vOTU inh | Mtb betalactam | MazEF act | GDH-TPI counter | FBA Mtb inh
CCOC(=O)Cn1cc(CN2C(C(=O)OC)CN(Cc3ccccc3)CCS2(=O)=O)nn1 (centres undefined) | -8 | nt | nt | nt | nt
COc1ccc(N2CCN(S(=O)(=O)c3c(C)n(C)c(=O)n(C)c3=O)CC2)cc1 | 25 | -9 | 9 | -6 | -1
N#CCC[C@@H]1CC[C@]2(CCCN(Cc3ccccc3)C2)O1 | -1 | nt | nt | nt | nt
Cc1nnc(NC(=O)c2cc3ccccc3o2)s1 | 8 | 11 | 5 | 11 | -2
COCCNc1oc(/C=C/c2ccc(F)cc2)nc1S(=O)(=O)c1ccccc1 | 2 | 2 | -7 | 17 | 19
Cc1ccc(CSc2nc3c(c(=O)[nH]2)C(c2ccncc2)C2=C(CCCC2=O)N3)cc1 (centres undefined) | -19 | 2 | -6 | 7 | 21
Cc1nnc(N2C(=O)C(O)=C(C(=O)c3ccco3)C2c2ccc(C(C)(C)C)cc2)s1 (centres undefined) | 8 | -15 | 192* | 11 | 2
Cc1ccc(/C=C2/NC(=O)N(Cc3ccccc3F)C2=O)s1 | 13 | -10 | 86* | 17 | -2
Clc1ccccc1/C=N/NC1=Nc2cccc3cccc1c23 | 9 | -4 | 231* | 14 | -11
CCC(=O)c1cn(CC(=O)Nc2ccccc2Cl)c2ccccc12 | 2 | -2 | 54* | 3 | 2
